Most compounds without a hit are left out; they make up all but 1.3% or so of the library.
Gli-Sufu block: Gli-Sufu pathway antagonists, primary screen, luciferase luminescence, Sufu-KO-LIGHT cells, uHTS; Sufu-KO-LIGHT fibroblasts, Gli luciferase reporter luminescence; actives 0.74% (n = 340,000); AID 588413, 2011; inhibition, % at 5 µM;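 active = inhibition above about 55%, limit read from the data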;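 also: 0% = DMSO-treated cells and 100% = wells with medium but no cells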
SRC1 inh: SRC1 coactivator transcriptional activity inhibitors, primary screen, cell-based, luminescence. HEK293 GAL4-SRC1 luciferase reporter. inhibition, % at 3.6 µM. actives 0.12% (n = 360,000). AID 588354, 2011;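 active = inhibition above the campaign mean plus 3 SD, with each screening campaign given its own cutoff, cut at about 60% in these data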;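 also: 0% = DMSO treated cells and 100% = gossypol at 36 µM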
NR5A2 inv ag: LRH-1 (NR5A2) inverse agonists, primary screen, cell-based, luminescence, HEK293T, StAR-luciferase reporter. Nuclear receptor subfamily 5 group A member 2 (Homo sapiens), O00482. LRH-1 transfected, 24 h. inhibition, % at 3.6 µM. actives 0.13% (n = 360,000). AID 602396, 2012;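 active = inhibition above the mean inhibition of all tested compounds plus 3 SD, cut at about 73% in these data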;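 also: 0% = DMSO wells and 100% = reporter-only cells lacking LRH-1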
NCOA2 inhibitor: inhibition of GAL4-SRC2 driven luciferase reporter, primary screen, SRC2 inhibitor project, cell-based, luminescence. inhibition, % at 9 µM. Nuclear receptor coactivator 2 (Homo sapiens), Q15596. HEK293 GAL4-SRC2 luciferase reporter. actives 0.17% (n = 370,000);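 active = inhibition above the mean inhibition of all tested compounds plus 3 SD, set per campaign, cut at about 52% in these data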;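 also: 0% = DMSO treated cells and 100% = cells given Gossypol at 36 µM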
NCOA3 inh: SRC3 coactivator transcriptional activity inhibitors, primary screen, cell-based, luminescence | Nuclear receptor coactivator 3 (Homo sapiens), Q9Y6Q9 | HEK293 GAL4-SRC3 luciferase reporter | inhibition, % at 3.6 µM | actives 0.17% (n = 360,000) | AID 588352, 2011;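 active = inhibition above a per-campaign cutoff, the mean of all compounds plus 3 SD, cut at about 60% in these data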;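 also: 0% = DMSO-treated cells and 100% = gossypol-treated cells at 36 µM; higher means less SRC3-driven luciferase light from the GAL4 reporter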
COUP-TFII inh: NR2F2 transcriptional activity inhibitors, primary screen, cell-based, luciferase reporter, HEK293T, luminescence | COUP transcription factor 2 (Homo sapiens), P24468 | HEK293T NGFI-A luciferase reporter | inhibition, % at 8.6 µM | actives 0.7% (n = 370,000);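 active = inhibition above a per-plate cutoff, mean inhibition of test wells between control levels plus 3 SD, cut at about 38% in these data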;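 also: cells cotransfected with COUP-TFII expression vector driving the NGFI-A reporter; 0% = median of COUP-TF2 test wells and 100% = reporter-only cells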
VP16 Luc counter: Gal4-VP16 luciferase reporter inhibitors, counter-screen for COUP-TFII antagonist project, cell-based, luminescence, HEK293. AID 687007, 2013. shares compounds with COUP-TFII inh. inhibition, % at 8.5 µM. actives 25% (n = 2,500); in the data active = inhibition above about 13%
COUP-TFII conf: NR2F2 transcriptional activity inhibitors, confirmation, cell-based, luciferase reporter, HEK293, triplicate; shares compounds with COUP-TFII inh; HEK293 NGFI-A luciferase reporter, luminescence; inhibition, % at 8.5 µM; actives 45% (n = 2,500);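 active = mean inhibition over three repeats above a set limit taken from the earlier primary screen, cut at about 38% in these data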;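 also: 100% = cells given the luciferase reporter alone without the COUP-TF2 vector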
* hit, by the source's call; · = no result shown; ! = not confirmed by another sample.

SMILES	Gli-Sufu block	SRC1 inh	NR5A2 inv ag	NCOA2 inhibitor	NCOA3 inh	COUP-TFII inh	VP16 Luc counter	COUP-TFII conf
CN(C)Cc1c(C(C)(C)O)[nH]c2cc(C(F)(F)F)ccc12	·	·	·	20	·	-12	·	·
Cn1c2ccccc2c(=O)c2ccc(C#CC3(N)CCCCC3)cc21	16	-59	-132	-192	-59	-64	·	·
COc1ccc(CN2C(=O)N3Cc4ccccc4C3CS2(=O)=O)cc1 (stereo not drawn)	·	·	·	2	·	1	·	·
CCN(CC)C(=O)CC[C@H]1CC[C@]2(CCCN(C(=O)C3CCCC3)C2)O1	·	·	·	24	·	-15	·	·
Cc1cc(-c2csc3ncnc(N4CCN(C)CC4)c23)cc(C)c1C	12	-22	18	11	6	12	·	·
CN(C)S(=O)(=O)c1cccc(NC(=O)c2cccc(S(=O)(=O)N3CCc4ccccc43)c2)c1	3	-5	21	-2	1	42*	-4	18
S=C1NC[C@H](Cc2ccccc2)N1CC1CCN(CCCC2CCCCC2)CC1	·	·	·	17	·	7	·	·
Cc1cc(C2=NNC(=NC3CC3)SC2)c(C)n1Cc1ccco1	84*	76*	76*	83*	83*	89*	77*	103*
COc1ccc(Oc2nc(C)nc3c2oc2ccccc23)cc1	-2	0	17	25	5	42*	-1	12
CC(=O)C1CCC2C3CCC4=CC(=O)CCC4(C)C3C(O)CC12C (stereo not drawn)	·	1	-27	-15	-30	4	·	·
Cc1nn(-c2ccccc2)c(C)c1C(=O)OC(C)C(=O)NC1CCCCC1C (stereo not drawn)	5	10	21	11	14	39*	1	21
C[C@H](CO)N1C[C@H](C)[C@H](CN(C)C(=O)Nc2ccc3c(c2)OCO3)OCc2cnnn2CCCC1=O	·	·	·	-9	·	4	·	·
COCc1cc(N2CCN(C(=O)OC(C)(C)C)C[C@@H]2C)ccc1N1CCN(Cc2ccccc2)[C@@H](C)C1	·	·	·	-3	·	37*	5	16
CCCCOc1ncnc2c1[nH]c1ccc(OC)cc12	-71	·	·	-36	·	-30	·	·
Cc1ccc(C(=O)Nc2nc3ccccc3[nH]2)cc1	3	4	0	50	7	49*	-20	-5
COC(=O)C1CN(Cc2cn(Cc3ccc(Cl)cc3)nn2)CCS(=O)(=O)N1Cc1ccc(Cl)cc1 (stereo not drawn)	·	·	·	15	·	38*	-4	3
COc1cccc(CNC(=O)c2cc3c(C)nc4ccccc4c3o2)c1	8	2	22	22	-19	38*	3	16
COc1ccc(-c2coc3c(C(=O)NCc4ccc(F)c(F)c4)cccc23)c(C)c1	·	8	19	6	-22	47*	7	28
CCOC(=O)C1=CCN(S(=O)(=O)c2ccc(Br)cc2)C1c1ccc(F)cc1 (stereo not drawn)	·	·	·	19	·	-3	·	·
O=S(=O)(/C(=C/c1ccc(C(F)(F)F)cc1)c1nc2ccccc2[nH]1)c1ccccc1	-18	-19	2	48	55	49*	67*	62*
C#CCOCCOCCOCCNc1nc(N2CCN(C(=O)CCCCCCCCCCNC(=O)Cn3cc(CCCCCN)nn3)CC2)nc(N2CCN(C(=O)CCCCCCCCCCNC(=O)Cn3cc(C[C@@H](C)O)nn3)CC2)n1	-6	-7	-2	·	14	·	·	·
C[C@@H]1CN([C@@H](C)CO)C(=O)CCCn2nncc2CO[C@H]1CN(C)S(=O)(=O)c1cccc(C#N)c1	·	-14	-1	-31	-5	2	·	·
O=c1c2ccccc2cnn1-c1nc2ccccc2[nH]1	81*	70*	41	83*	65*	96*	53*	70*
CCC(C)[C@H]1CNC(=O)C(=O)N1CCCCC1CCCCC1 (stereo partly drawn)	·	·	0	-5	·	2	·	·
Cc1cn([C@H]2C=C[C@@H](CO)O2)c(=O)[nH]c1=O	7	-8	-2	-15	-6	61*!	-1	-13
SMILES	Gli-Sufu block	SRC1 inh	NR5A2 inv ag	NCOA2 inhibitor	NCOA3 inh	COUP-TFII inh	VP16 Luc counter	COUP-TFII conf
COC(=O)C1=C(C)N(Cc2cccc(C(F)(F)F)c2)C(=NCc2ccc(OC)cc2)NC1c1ccc(Cl)cc1 (stereo not drawn)	·	·	·	8	·	4	·	·
O=Nc1ccc(O)c2ncccc12	38	-214	11	20	-92	54*	5	41*
Cc1ccc(S(=O)(=O)N2C[C@@H](C)[C@]3(C2)[C@H](O)[C@H](OC(=O)NC2CC2)C[C@H]2C(=O)N(c4ccccc4)C(=O)[C@H]23)cc1	·	7	-12	22	-1	-13	·	·
COc1ccc2c(c1)sc1nc(-c3ccccc3)cn12	54	5	-1	61*	13	47*	47*	40*
CN(C)c1ccc(CC(=O)N2CCCC(c3cc(C(=O)Nc4ccc(C(C)(C)C)cc4)no3)C2)cc1 (stereo not drawn)	·	-6	16	12	-7	64*	14*	61*
COCCn1c(C)cc(C2=NNC(=NC3CC3)SC2)c1C	91*	89*	87*	86*	91*	94*	89*	109*
O=C(Nc1ccc(C(O)(C(F)(F)F)C(F)(F)F)cc1)c1ccc(Cl)cc1	·	·	·	·	·	-37	·	·
COc1cc(/C=C2\COC/C(=C\c3cc(OC)c(OC)c(OC)c3)C2=O)cc(OC)c1OC	55*	-187	-12	75*	3	60*	92*	103*
CCn1nc(C)cc1C(=O)NC1CCCc2c1cnn2-c1ccc(C)c(C)c1 (stereo not drawn)	29	5	29	4	9	54*	-5	40*
C=CCNc1cccc2c1S(=O)(=O)N[C@@H](C)CO2	·	·	·	-3	·	-15	·	·
COc1ccc2cc3c(N)nn(C(=O)c4ccccc4[N+](=O)[O-])c3nc2c1	-24	49	50	37	57	43*	15*	31
S=C(Nc1ccccc1)Nc1ccccn1	·	-11	-8	-15	-32	1	·	·
